Assay results taken from PubChem BioAssay (EPA / NIEHS).
Records with an inconclusive call do not appear. Calls of active or inactive are those of the source. How the source made its calls, unless noted: active means hit-call score of the fitted dose curve at least 0.9, where 1 is the maximum; inactive means score below 0.9.

Assays:
[1] = read-out: E-selectin (Homo sapiens) (UniProt P16581); test: BSK_SAg_Eselectin: BioMAP Diversity Plus: SAg Assay for Eselectin Biomarker Activity (AID 2283091); conditions: primary human HUVEC with PBMC; actives raise or lower the signal
In short: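 Cell-surface E-selectin is read by ELISA at 24 h in the SAg co-culture of HUVEC and PBMC. Curves are fitted in both directions relative to DMSO. Parallel SRB total-protein staining tracks overt toxicity.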

[2] = read-out: Monokine induced gamma interferon (MIG), CXCL9 (gene 4283); test: BSK_SAg_MIG: BioMAP Diversity Plus: SAg Assay for Monokine induced gamma interferon (MIG) Biomarker Activity (AID 2283092); conditions: primary human HUVEC with PBMC; actives raise or lower the signal
In short: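 Values reflect bidirectional fitting of ELISA-measured MIG against DMSO vehicle, taken 24 h after dosing of a co-culture of human umbilical vein endothelial cells and peripheral blood mononuclear cells.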

[3] = BSK_SAg_PBMCCytotoxicity: PBMC Cytotoxicity Assessment in the BioMAP Diversity Plus: SAg Assay (AID 2283093); conditions: primary human HUVEC with PBMC;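 further: fitted both ways against DMSO so a hit may be loss or gain of signal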;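 on AC50: PBMC superantigen activated with SEB plus TSST-1 one hour after compound addition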
In short: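 PBMC viability by Alamar Blue reduction, fluorescence read at 546/580 nm after 6 h dye exposure. Cells were dosed 1 h before SEB plus TSST-1 activation (20 ng/mL final each), then held 90 h; endothelial/PBMC human co-culture.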

[4] = read-out: Interleukin-8 (IL8), CXCL8 (gene 3576); test: BSK_SAg_IL8: BioMAP Diversity Plus: SAg Assay for Interleukin-8 (IL8) Biomarker Activity (AID 2283094); conditions: primary human HUVEC with PBMC; actives raise or lower the signal
In short: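 Primary human endothelial cells with PBMC, exposed 24 h; IL-8 determined by ELISA, analysed bidirectionally relative to DMSO.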

[5] = BSK_SAg_Proliferation: Cell Proliferation Assessment in the BioMAP Diversity Plus: SAg Assay (AID 2283095); conditions: primary human HUVEC with PBMC;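 further: relative cell number as total protein by SRB absorbance in sub-confluent culture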
In short: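 A human primary co-culture of umbilical vein endothelium and blood mononuclear cells receives compound; relative cell number is quantified at 96 h by SRB staining and 560 nm absorbance, with DMSO-referenced bidirectional curve fitting.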

[6] = BSK_SAg_SRB: Viability Assessment in the BioMAP Diversity Plus: SAg Assay (AID 2283096); conditions: primary human HUVEC with PBMC;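 further: cells read one day after compound addition; hits may be either gain or loss of signal compared with DMSO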
In short: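 Compounds were added to a human vascular co-culture of umbilical vein endothelium and PBMC. After 24 h, parallel cultures were fixed with 10% TCA, stained with 0.1% sulforhodamine B and read at 560 nm. Gain or loss of signal was fitted relative to DMSO.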

[7] = biological target: human CYP1A1, CYP1A1 (gene 1543) (UniProt P04798); test: NVS_ADME_hCYP1A1: NovaScreen (NVS) CYP450-related Enzyme Activity (ADME) Assay for human CYP1A1 (AID 2283100; active means hit-call score of the fitted dose curve at least 0.9, where 1 is the maximum)
Chain of human CYP1A1, CYP1A1 (gene 1543) (P04798 whole entry, looked up): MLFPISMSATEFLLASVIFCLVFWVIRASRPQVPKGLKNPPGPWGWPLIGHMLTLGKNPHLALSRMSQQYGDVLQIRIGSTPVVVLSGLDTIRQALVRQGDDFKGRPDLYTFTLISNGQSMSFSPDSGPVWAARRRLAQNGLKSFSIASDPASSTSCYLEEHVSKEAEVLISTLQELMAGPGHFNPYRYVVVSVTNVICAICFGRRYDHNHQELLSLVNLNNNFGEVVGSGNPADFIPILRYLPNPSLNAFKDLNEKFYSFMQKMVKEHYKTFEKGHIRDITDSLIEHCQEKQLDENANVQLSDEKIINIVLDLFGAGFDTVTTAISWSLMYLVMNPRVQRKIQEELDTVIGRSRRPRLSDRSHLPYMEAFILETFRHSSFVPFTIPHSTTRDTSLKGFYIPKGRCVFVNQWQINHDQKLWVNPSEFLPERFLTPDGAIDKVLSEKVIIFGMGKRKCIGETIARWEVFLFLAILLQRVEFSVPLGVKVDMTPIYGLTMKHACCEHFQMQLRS
In short: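 Chemicals were first tested in duplicate at 10 uM, and those passing a 30% inhibition threshold were rerun as concentration series topping at 20 uM. Fluorescence read-out of recombinant enzyme turnover after 1 h, relative to acetonitrile.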

[8] = biological target: human CYP2B6, CYP2B6 (gene 1555) (UniProt P20813); test: NVS_ADME_hCYP2B6: NovaScreen (NVS) CYP450-related Enzyme Activity (ADME) Assay for human CYP2B6 (AID 2283101; active means hit-call score of the fitted dose curve at least 0.9, where 1 is the maximum)
Chain of human CYP2B6, CYP2B6 (gene 1555) (P20813 whole entry, looked up): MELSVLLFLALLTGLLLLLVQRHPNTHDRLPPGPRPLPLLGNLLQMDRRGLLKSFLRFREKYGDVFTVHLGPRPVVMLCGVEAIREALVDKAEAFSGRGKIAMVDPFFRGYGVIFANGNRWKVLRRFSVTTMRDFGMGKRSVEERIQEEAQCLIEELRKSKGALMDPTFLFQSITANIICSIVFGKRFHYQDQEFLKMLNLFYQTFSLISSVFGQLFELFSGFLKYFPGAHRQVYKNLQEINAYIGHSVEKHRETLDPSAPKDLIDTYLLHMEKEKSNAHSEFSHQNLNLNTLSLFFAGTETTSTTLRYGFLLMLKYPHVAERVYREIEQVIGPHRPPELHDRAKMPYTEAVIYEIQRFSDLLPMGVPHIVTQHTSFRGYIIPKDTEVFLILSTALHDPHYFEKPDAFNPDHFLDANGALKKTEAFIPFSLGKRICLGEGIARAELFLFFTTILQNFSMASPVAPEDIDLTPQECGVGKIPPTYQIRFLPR
In short: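 Compounds were first screened in duplicate at 10 uM against recombinant enzyme, with the fluorescent product measured after 1 hour. Active compounds were retested over a concentration series. Loss of fluorescence versus acetonitrile control was scored as reduced enzyme activity.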

[9] = biological target: human CYP2A6, CYP2A6 (gene 1548) (UniProt P11509); test: NVS_ADME_hCYP2A6: NovaScreen (NVS) CYP450-related Enzyme Activity (ADME) Assay for human CYP2A6 (AID 2283099; active means hit-call score of the fitted dose curve at least 0.9, where 1 is the maximum)
Chain of human CYP2A6, CYP2A6 (gene 1548) (P11509 whole entry, looked up): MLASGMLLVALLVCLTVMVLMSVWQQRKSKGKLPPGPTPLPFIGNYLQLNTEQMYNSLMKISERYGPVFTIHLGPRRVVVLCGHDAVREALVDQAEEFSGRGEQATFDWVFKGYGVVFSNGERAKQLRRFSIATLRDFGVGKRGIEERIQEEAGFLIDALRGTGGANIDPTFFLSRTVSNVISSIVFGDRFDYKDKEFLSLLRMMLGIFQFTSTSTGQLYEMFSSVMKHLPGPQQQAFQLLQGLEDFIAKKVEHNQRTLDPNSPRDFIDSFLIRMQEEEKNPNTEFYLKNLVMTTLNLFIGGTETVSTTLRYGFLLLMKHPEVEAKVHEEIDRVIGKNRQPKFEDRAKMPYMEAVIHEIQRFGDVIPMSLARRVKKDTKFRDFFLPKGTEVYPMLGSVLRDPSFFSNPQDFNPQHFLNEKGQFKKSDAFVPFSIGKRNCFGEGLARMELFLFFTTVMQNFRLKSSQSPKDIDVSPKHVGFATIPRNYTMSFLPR
In short: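 Compounds screened at 10 uM (duplicate) and, if active, titrated to a 20 uM top concentration against insect-cell-expressed CYP2A6. Loss of fluorescent product signal after 0.5 h, relative to acetonitrile baseline, indicates inhibition.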

[10] = biological target: human CYP19A1, CYP19A1 (gene 1588) (UniProt P11511); test: NVS_ADME_hCYP19A1: NovaScreen (NVS) CYP450-related Enzyme Activity (ADME) Assay for human CYP19A1 (AID 2283098; active means hit-call score of the fitted dose curve at least 0.9, where 1 is the maximum)
Chain of human CYP19A1, CYP19A1 (gene 1588) (P11511 whole entry, looked up): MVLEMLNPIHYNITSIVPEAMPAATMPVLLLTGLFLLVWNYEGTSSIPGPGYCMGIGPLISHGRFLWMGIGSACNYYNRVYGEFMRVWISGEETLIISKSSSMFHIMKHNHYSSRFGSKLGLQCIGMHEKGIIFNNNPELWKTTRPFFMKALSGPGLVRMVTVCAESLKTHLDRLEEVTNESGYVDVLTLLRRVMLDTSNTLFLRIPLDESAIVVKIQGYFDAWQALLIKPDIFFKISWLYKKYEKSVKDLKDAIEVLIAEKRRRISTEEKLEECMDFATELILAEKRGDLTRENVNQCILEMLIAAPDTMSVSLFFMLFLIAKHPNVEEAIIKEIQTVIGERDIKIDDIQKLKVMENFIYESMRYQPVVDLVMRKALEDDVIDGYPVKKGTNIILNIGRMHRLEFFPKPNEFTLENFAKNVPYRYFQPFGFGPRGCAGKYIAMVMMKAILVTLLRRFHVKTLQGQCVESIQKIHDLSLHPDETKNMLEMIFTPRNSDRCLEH
In short: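 Fluorescence intensity read-out; activity taken as signal loss relative to acetonitrile vehicle. Extracted enzyme, specific substrate, no cells, 0.5 h exposure. Duplicate single-point screen at 10 uM, then concentration–response follow-up for actives.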

Measured: AC50

Chain of E-selectin (Homo sapiens) (P16581 whole entry, looked up): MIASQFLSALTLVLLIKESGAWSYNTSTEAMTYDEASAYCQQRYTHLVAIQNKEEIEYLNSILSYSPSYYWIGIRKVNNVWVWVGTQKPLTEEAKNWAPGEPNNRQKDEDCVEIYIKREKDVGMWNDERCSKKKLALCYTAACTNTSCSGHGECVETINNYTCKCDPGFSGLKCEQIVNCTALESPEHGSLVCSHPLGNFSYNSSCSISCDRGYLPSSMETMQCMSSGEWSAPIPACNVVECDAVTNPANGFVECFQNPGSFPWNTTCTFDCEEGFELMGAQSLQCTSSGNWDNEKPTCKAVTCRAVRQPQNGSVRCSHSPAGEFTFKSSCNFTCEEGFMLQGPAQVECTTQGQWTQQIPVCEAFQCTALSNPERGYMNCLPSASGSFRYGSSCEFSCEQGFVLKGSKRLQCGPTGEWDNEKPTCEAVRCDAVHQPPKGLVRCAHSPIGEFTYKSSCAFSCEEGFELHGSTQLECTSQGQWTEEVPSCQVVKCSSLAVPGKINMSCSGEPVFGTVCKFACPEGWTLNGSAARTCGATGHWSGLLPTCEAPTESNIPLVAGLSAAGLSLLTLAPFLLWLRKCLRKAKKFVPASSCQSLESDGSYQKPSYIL

CC(C)(C)C(O)(CCc1ccc(Cl)cc1)Cn1cncn1 (stereo not drawn)
not listed: [9] | [10]
inactive: all other assays above

CCCCCCCCn1sccc1=O
inactive: [7]
active: [1] 12.8 µM | [2] 14.2 µM | [3] 3.84 µM | [4] 13.4 µM | [5] 1.76 µM | [6] 20.8 µM | [9] 4.74 µM | [8] 0.975 µM

c1ccc(NNc2ccccc2)cc1
inactive: [1] | [2] | [3] | [4] | [5] | [6]

Cc1cc(N=Nc2ccccc2C)ccc1N
active: [1] 4.75 µM | [4] 29.2 µM | [5] 29.2 µM | [6] 9.88 µM | [7] 5.4 µM | [8] 1.71 µM
inactive: [2] | [3] | [9]

Cc1ccc(N=C=O)cc1N=C=O
inactive: [1] | [2] | [3] | [4] | [6]
active: [5] 10.5 µM

COP(=S)(OC)SCN1C(=O)c2ccccc2C1=O
active: [7] 3.41 µM | [8] 0.766 µM
not listed: [9] | [10]
inactive: all other assays above

Nc1ccc([N+](=O)[O-])cc1
active: [9] 8.46 µM
not listed: [7] | [8] | [10]
inactive: all other assays above

c1ccc2c(c1)-c1cccc3cccc-2c13
inactive: [2] | [3] | [5]
active: [1] 31.6 µM | [4] 32.2 µM | [6] 29.5 µM

Clc1ccc(C(c2ccc(Cl)cc2)C(Cl)(Cl)Cl)cc1
active: [1] 38.2 µM | [2] 35.1 µM | [3] 15.5 µM | [4] 17 µM | [5] 12.7 µM | [6] 21.6 µM

Clc1ccccc1Cl
not listed: [7] | [8]
inactive: all other assays above

O=C(O)C1C2CCC(O2)C1C(=O)O (stereo not drawn)
active: [5] 18.6 µM | [6] 25.6 µM
inactive: [1] | [2] | [3] | [4]

CCOC(=O)[C@]1(c2ccccc2)Oc2ccccc2[C@@H]1N
active: [3] 24.3 µM | [5] 31.3 µM | [8] 0.269 µM
not listed: [10]
inactive: all other assays above
